# Reference: PMC7862700, “An all-to-all approach to the identification of sequence-specific readers for epigenetic DNA modifications on cytosine”
# Key:
# Assay in all cases: DAPPL (digital affinity profiling via proximity ligation, sequencing); 10 mM Tris-HCl pH 7.5, 50 mM NaCl, 1 mM DTT, 4% glycerol, room temperature, 30 min; GST-TFs on glutathione beads, 16-mer random dsDNA library, 0.1% formaldehyde crosslink after washing; high values mean tight binding
# [1] = molecular target: T1, FEV (Homo sapiens, UniProt Q99581 1-238); conditions: protein: recombinant; tags: N-terminal GST; dsDNA, one strand shown
# T1 sequence: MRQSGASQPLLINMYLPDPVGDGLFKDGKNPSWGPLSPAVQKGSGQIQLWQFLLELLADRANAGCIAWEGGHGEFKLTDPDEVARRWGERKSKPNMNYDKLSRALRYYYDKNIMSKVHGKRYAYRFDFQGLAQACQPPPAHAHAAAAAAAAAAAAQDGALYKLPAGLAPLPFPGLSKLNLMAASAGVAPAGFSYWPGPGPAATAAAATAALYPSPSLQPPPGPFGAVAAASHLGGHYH
# How it was run: (§1)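 In yeast, human transcription factors were expressed with a GST fusion, then pulled down on glutathione beads and given DNA barcodes. Pooled with a tag-only sample, they were exposed to 200 nmole of a 16-mer random double-stranded DNA library (Tris/NaCl/DTT/glycerol buffer, room temperature, 30 min), washed, crosslinked with 0.1% formaldehyde, proximity-ligated using BsaI/T4 ligase for 1 h at 37 °C, PCR-amplified and read on an Illumina NextSeq500. Each hexamer's frequency of reads for a factor, divided by the matching frequency for the tag-only sample, gives the binding signal.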
# [2] = molecular target: ETV5 (Homo sapiens, UniProt P41161 1-510); conditions: protein: recombinant; tags: N-terminal GST; dsDNA, one strand shown
# How it was run: as §1
# [3] = molecular target: HSF1 (Homo sapiens, UniProt Q00613 1-529); conditions: protein: recombinant; tags: N-terminal GST; chain copies: 3; dsDNA, one strand shown
# How it was run: as §1
# [4] = molecular target: T2, SPIC (Homo sapiens, UniProt Q8N5J4 1-248); conditions: protein: recombinant; tags: N-terminal GST; dsDNA, one strand shown
# T2 sequence: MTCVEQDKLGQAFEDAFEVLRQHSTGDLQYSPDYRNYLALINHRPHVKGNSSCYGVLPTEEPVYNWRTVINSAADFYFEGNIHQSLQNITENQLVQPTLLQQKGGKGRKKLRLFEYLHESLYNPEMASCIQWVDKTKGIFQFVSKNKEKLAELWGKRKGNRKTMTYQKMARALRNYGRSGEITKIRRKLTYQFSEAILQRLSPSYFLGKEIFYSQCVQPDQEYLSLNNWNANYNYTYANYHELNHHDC
# How it was run: as §1
# [5] = molecular target: ELF4 (Homo sapiens, UniProt Q99607 1-663); conditions: protein: recombinant; tags: N-terminal GST; dsDNA, one strand shown
# How it was run: as §1
# [6] = molecular target: T3, ELK4 (Homo sapiens, UniProt P28324-2 1-405); conditions: protein: recombinant; tags: N-terminal GST; dsDNA, one strand shown
# T3 sequence: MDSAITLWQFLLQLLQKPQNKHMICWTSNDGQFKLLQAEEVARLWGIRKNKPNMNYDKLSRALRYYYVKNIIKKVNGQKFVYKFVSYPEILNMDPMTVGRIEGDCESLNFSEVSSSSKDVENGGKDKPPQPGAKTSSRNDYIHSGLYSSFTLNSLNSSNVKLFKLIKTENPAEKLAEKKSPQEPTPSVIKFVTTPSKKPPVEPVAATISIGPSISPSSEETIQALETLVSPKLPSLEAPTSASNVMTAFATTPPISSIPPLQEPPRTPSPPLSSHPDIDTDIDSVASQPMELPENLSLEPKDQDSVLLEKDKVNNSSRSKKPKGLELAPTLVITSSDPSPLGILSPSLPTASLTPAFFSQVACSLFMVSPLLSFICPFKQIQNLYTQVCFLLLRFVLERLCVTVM
# How it was run: as §1
# [7] = molecular target: T4, ETV2 (Homo sapiens, UniProt O00321 1-342); conditions: protein: recombinant; tags: N-terminal GST; dsDNA, one strand shown
# T4 sequence: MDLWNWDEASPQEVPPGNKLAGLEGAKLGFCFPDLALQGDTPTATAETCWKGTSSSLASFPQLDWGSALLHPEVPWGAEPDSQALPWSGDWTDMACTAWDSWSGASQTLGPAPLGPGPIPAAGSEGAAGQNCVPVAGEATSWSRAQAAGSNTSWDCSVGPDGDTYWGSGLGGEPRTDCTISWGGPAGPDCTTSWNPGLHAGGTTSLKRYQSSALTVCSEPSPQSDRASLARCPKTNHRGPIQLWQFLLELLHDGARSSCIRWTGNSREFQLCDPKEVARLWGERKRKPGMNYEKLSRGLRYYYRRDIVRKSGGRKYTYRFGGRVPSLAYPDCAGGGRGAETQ
# How it was run: as §1
# [8] = molecular target: T5, ELF3 (Homo sapiens, UniProt P78545 1-371); conditions: protein: recombinant; tags: N-terminal GST; dsDNA, one strand shown
# T5 sequence: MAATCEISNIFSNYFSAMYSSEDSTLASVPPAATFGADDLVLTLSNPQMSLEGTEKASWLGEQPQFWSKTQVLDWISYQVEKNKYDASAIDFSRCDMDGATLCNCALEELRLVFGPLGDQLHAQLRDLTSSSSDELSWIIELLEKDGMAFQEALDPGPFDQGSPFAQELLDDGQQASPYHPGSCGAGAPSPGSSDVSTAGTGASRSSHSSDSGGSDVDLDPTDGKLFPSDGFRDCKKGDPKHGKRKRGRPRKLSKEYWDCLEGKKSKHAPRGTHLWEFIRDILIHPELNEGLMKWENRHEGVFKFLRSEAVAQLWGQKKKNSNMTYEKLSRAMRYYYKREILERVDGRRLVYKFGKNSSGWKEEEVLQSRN
# How it was run: as §1
# [9] = molecular target: CRX (Homo sapiens, UniProt O43186 1-299); conditions: protein: recombinant; tags: N-terminal GST; dsDNA, one strand shown
# How it was run: as §1
# [10] = molecular target: ETV1 (Homo sapiens, UniProt P50549 1-477); conditions: protein: recombinant; tags: N-terminal GST; dsDNA, one strand shown
# How it was run: as §1
# Sequence of ELF4 (Q99607 whole entry): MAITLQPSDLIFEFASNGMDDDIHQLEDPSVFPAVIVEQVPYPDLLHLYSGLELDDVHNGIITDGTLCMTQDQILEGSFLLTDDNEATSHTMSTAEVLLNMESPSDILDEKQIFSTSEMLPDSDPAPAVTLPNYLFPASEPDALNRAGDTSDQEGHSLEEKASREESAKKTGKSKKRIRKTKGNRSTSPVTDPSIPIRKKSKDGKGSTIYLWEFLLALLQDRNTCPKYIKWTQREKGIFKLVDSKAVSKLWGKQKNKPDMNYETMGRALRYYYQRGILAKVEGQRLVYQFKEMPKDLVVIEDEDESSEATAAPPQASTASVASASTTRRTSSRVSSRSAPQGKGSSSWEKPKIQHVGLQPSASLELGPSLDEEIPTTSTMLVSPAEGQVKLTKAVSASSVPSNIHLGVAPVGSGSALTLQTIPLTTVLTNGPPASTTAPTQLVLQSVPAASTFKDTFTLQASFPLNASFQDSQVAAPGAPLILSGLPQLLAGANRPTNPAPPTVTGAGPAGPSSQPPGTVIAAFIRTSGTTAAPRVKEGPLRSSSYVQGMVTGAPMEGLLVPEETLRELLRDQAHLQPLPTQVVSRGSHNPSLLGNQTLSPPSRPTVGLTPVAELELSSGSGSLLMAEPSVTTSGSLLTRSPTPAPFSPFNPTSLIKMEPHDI
# Sequence of CRX (O43186 whole entry): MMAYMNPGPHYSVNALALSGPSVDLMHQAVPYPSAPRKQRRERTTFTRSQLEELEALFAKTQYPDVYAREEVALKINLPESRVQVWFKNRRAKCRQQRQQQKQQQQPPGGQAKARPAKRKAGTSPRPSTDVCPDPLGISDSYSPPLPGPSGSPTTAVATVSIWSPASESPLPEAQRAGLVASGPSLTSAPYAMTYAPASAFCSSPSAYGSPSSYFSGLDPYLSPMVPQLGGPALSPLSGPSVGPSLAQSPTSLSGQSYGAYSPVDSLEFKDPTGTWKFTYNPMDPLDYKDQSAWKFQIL
# Sequence of ETV1 (P50549 whole entry): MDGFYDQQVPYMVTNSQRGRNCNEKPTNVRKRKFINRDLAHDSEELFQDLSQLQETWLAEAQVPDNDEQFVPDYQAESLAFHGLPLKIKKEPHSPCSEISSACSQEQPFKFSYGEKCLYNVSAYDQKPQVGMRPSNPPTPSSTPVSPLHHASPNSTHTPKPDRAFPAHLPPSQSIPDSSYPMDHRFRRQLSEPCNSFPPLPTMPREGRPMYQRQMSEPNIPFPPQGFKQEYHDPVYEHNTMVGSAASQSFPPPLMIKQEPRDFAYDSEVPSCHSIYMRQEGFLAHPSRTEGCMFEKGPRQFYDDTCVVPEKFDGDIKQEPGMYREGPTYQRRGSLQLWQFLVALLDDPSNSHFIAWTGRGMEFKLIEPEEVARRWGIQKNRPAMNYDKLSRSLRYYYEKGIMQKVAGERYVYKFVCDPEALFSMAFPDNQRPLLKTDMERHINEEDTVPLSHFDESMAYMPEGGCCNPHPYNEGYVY
# Sequence of HSF1 (Q00613 whole entry): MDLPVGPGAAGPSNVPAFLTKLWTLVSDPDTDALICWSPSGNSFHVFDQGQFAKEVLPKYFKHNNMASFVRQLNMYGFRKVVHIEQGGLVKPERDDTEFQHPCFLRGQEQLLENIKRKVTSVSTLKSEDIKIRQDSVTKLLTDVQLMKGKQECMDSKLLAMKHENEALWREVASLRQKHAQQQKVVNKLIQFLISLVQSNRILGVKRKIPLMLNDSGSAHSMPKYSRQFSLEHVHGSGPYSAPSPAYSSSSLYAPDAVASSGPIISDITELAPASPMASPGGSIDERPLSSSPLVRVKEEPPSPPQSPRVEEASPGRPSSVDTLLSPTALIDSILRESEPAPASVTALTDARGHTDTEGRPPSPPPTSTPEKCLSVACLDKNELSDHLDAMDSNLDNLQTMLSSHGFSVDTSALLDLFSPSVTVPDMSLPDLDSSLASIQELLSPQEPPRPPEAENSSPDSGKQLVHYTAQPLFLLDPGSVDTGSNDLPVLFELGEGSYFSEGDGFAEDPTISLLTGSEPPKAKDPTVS
# Sequence of ETV5 (P41161 whole entry): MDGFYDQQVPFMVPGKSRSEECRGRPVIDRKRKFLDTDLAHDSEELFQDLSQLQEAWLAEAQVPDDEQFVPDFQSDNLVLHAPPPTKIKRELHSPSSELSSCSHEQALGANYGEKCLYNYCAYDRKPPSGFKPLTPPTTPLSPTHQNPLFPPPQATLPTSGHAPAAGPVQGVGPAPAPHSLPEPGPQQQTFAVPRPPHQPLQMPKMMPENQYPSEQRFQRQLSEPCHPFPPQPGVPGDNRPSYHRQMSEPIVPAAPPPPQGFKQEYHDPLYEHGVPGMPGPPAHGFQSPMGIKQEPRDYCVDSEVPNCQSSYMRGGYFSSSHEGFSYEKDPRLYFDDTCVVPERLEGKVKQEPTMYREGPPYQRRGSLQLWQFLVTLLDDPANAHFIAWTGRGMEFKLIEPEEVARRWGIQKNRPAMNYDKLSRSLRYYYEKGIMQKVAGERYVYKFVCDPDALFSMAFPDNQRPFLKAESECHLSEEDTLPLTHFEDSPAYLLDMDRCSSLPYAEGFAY
sequence,measurement,setting,value
CACGCT,binding signal,[1],"1.32 fold enrichment (6-mer frequency, TF over GST control)"
same,binding signal,[2],"1.34 fold enrichment (6-mer frequency, TF over GST control)"
same,binding signal,[3],"1.19 fold enrichment (6-mer frequency, TF over GST control)"
same,binding signal,[4],"1.23 fold enrichment (6-mer frequency, TF over GST control)"
same,binding signal,[5],"1.43 fold enrichment (6-mer frequency, TF over GST control)"
same,binding signal,[6],"1.36 fold enrichment (6-mer frequency, TF over GST control)"
same,binding signal,[7],"1.27 fold enrichment (6-mer frequency, TF over GST control)"
same,binding signal,[8],"1.4 fold enrichment (6-mer frequency, TF over GST control)"
same,binding signal,[9],"1.17 fold enrichment (6-mer frequency, TF over GST control)"
same,binding signal,[10],"1.34 fold enrichment (6-mer frequency, TF over GST control)"
